The whole screen tested about 5,500 compounds, of which about 2,000 (36%) were called active. Not shown: some 18% with an inconclusive outcome. Cut-off read from the data, not from the text of the source: active = normalized growth mostly below about 0.91 (no sharp cut-off); inconclusive = no clear call, values can overlap the other calls; inactive = mostly above about 0.92. Some of the results follow.
Test: chemical genetic growth profiling, strain panel (AID 1159580);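 note: tested at 20 µM; growth read once vehicle control cultures reached saturation at 30 °C; 1 = growth at the plate median or of vehicle wells; lower values mean less growth of the strain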
Conditions: growth OD

Measured: normalized growth

O=C(O)c1ccccc1-c1c2cc(Br)c(=O)cc-2oc2[c]([Hg])c(O)c(Br)cc12
active: S. cerevisiae deletion strains, locus YKL068W, hits give low values 0.565 | S. cerevisiae deletion strains, locus YKL085W, strain MDH1 (second series), hits give low values 0.0686 | S. cerevisiae deletion strains, locus YKL085W, strain MDH1, hits give low values 0.0686 | S. cerevisiae deletion strains, locus YKL160W, strain elf1, hits give low values 0.0872 | S. cerevisiae deletion strains, locus YKL190W, strain CNB1, hits give low values 0.575 | S. cerevisiae deletion strains, locus YKR001C, strain vps1, hits give low values 0.101 | S. cerevisiae deletion strains, locus YLR102C, strain apc9, hits give low values 0.081 | S. cerevisiae deletion strains, locus YLR113W, strain HOG1, hits give low values 0.485 | S. cerevisiae deletion strains, locus YLR268W, strain sec22, hits give low values 0.106 | S. cerevisiae deletion strains, locus YLR330W, strain CHS5, hits give low values 0.0829 | S. cerevisiae deletion strains, locus YLR342W, strain FKS1 (second series), hits give low values 0.132 | S. cerevisiae deletion strains, locus YLR371W, strain rom2, hits give low values 0.0749 | S. cerevisiae deletion strains, locus YLR418C, strain cdc73, hits give low values 0.166 | S. cerevisiae deletion strains, locus YML016C, strain PPZ1, hits give low values 0.0683 | S. cerevisiae deletion strains, locus YML124C, strain tub3, hits give low values 0.779 | S. cerevisiae deletion strains, locus YMR078C, strain ctf18, hits give low values 0.484 | S. cerevisiae deletion strains, locus YMR223W, strain ubp8, hits give low values 0.0739 | S. cerevisiae deletion strains, locus YMR307W, strain GAS1, hits give low values 0.228 | S. cerevisiae deletion strains, locus YNL067W, strain RPL9B, hits give low values 0.814 | S. cerevisiae deletion strains, locus YNL128W, strain TEP1, hits give low values 0.196 | S. cerevisiae deletion strains, locus YNL183C, strain NPR1, hits give low values 0.513 | S. cerevisiae deletion strains, locus YNL233W, strain BNI4, hits give low values 0.104 | S. cerevisiae deletion strains, locus YNL250W, strain rad50, hits give low values 0.0998 | S. cerevisiae deletion strains, locus YNL271C, strain bni1, hits give low values 0.0638 | S. cerevisiae deletion strains, locus YNL298W, strain CLA4, hits give low values 0.062 | S. cerevisiae deletion strains, locus YNL307C, strain MCK1, hits give low values 0.072 | S. cerevisiae deletion strains, locus YNL322C, strain KRE1, hits give low values 0.914 | S. cerevisiae deletion strains, locus YOL006C, strain TOP1, hits give low values 0.153 | S. cerevisiae deletion strains, locus YOR061W, strain CKA2, hits give low values 0.155 | S. cerevisiae deletion strains, locus YOR069W, strain VPS5, hits give low values 0.494 | S. cerevisiae deletion strains, locus YOR136W, strain idh2, hits give low values 0.0743 | S. cerevisiae deletion strains, locus YOR184W, strain ser1, hits give low values 0.143 | S. cerevisiae deletion strains, locus YOR231W, strain MKK1, hits give low values 0.345 | S. cerevisiae deletion strains, locus YOR270C, strain vph1, hits give low values 1.31 [resistant] | S. cerevisiae deletion strains, locus YOR316C, strain cot1, hits give low values 0.0634 | S. cerevisiae deletion strains, locus YPL055C, strain LGE1, hits give low values 0.226 | S. cerevisiae deletion strains, locus YPL256C, strain CLN2, hits give low values 0.487 | S. cerevisiae deletion strains, locus YPR119W, strain clb2, hits give low values 0.0719 | S. cerevisiae deletion strains, locus YPR141C, strain kar3, hits give low values 0.254 | S. cerevisiae deletion strains, locus YPR163C, strain tif3, hits give low values 0.0765 | S. cerevisiae deletion strains, locus YPR167C, strain met16, hits give low values 0.0655 | S. cerevisiae deletion strains, strain wtn01, hits give low values 0.062 | S. cerevisiae strains, strain wild type, hits give low values 0.196
inactive: S. cerevisiae deletion strains, locus YKL009W, strain mrt4, hits give low values 0.924 | S. cerevisiae deletion strains, locus YKR026C, strain gcn3, hits give low values 1.05 | S. cerevisiae deletion strains, locus YKR091W, strain srl3, hits give low values 1.04 | S. cerevisiae deletion strains, locus YLL001W, strain dnm1, hits give low values 1.03 | S. cerevisiae deletion strains, locus YLL026W, hits give low values 1.04 | S. cerevisiae deletion strains, locus YLL041C, strain sdh2, hits give low values 1.02 | S. cerevisiae deletion strains, locus YLR027C, strain aat2, hits give low values 1.04 | S. cerevisiae deletion strains, locus YLR039C, strain RIC1, hits give low values 0.949 | S. cerevisiae deletion strains, locus YLR058C, strain SHM2, hits give low values 0.992 | S. cerevisiae deletion strains, locus YLR221C, strain rsa3, hits give low values 1 | S. cerevisiae deletion strains, locus YLR258W, strain gsy2, hits give low values 1.04 | S. cerevisiae deletion strains, locus YLR262C, strain YPT6 (second series), hits give low values 1.09 | S. cerevisiae deletion strains, locus YLR262C, strain YPT6, hits give low values 0.68 | S. cerevisiae deletion strains, locus YLR320W, strain mms22, hits give low values 1.02 | S. cerevisiae deletion strains, locus YLR342W, strain FKS1, hits give low values 1.02 | S. cerevisiae deletion strains, locus YLR357W, strain rsc2, hits give low values 1 | S. cerevisiae deletion strains, locus YLR370C, strain arc18, hits give low values 1.04 | S. cerevisiae deletion strains, locus YLR384C, strain iki3, hits give low values 1.02 | S. cerevisiae deletion strains, locus YML032C, strain rad52, hits give low values 0.99 | S. cerevisiae deletion strains, locus YML120C, strain ndi1, hits give low values 1.03 | S. cerevisiae deletion strains, locus YMR058W, strain fet3, hits give low values 1.02 | S. cerevisiae deletion strains, locus YMR125W, strain sto1, hits give low values 1.02 | S. cerevisiae deletion strains, locus YMR129W, hits give low values 1.04 | S. cerevisiae deletion strains, locus YMR205C, strain PFK2, hits give low values 1.09 | S. cerevisiae deletion strains, locus YMR231W, strain pep5, hits give low values 1.03 | S. cerevisiae deletion strains, locus YMR263W, strain SAP30, hits give low values 0.943 | S. cerevisiae deletion strains, locus YNL071W, strain lat1, hits give low values 1.01 | S. cerevisiae deletion strains, locus YNL153C, strain GIM3, hits give low values 0.89 | S. cerevisiae deletion strains, locus YNL209W, strain ssb2, hits give low values 1.03 | S. cerevisiae deletion strains, locus YNL248C, strain rpa49, hits give low values 1.02 | S. cerevisiae deletion strains, locus YNL322C, strain KRE1 (second series), hits give low values 1.05 | S. cerevisiae deletion strains, locus YNR049C, strain mso1, hits give low values 1.02 | S. cerevisiae deletion strains, locus YNR052C, strain pop2, hits give low values 0.937 | S. cerevisiae deletion strains, locus YOL012C, strain htz1 0.228 | S. cerevisiae deletion strains, locus YOL147C, strain pex11, hits give low values 0.995 | S. cerevisiae deletion strains, locus YOR001W, strain rrp6, hits give low values 1.04 | S. cerevisiae deletion strains, locus YOR070C, strain gyp1, hits give low values 1.02 | S. cerevisiae deletion strains, locus YOR080W, strain dia2, hits give low values 1.02 | S. cerevisiae deletion strains, locus YOR083W, strain WHI5, hits give low values 1.03 | S. cerevisiae deletion strains, locus YOR106W, strain vam3, hits give low values 0.952 | S. cerevisiae deletion strains, locus YOR144C, strain elg1, hits give low values 1.02 | S. cerevisiae deletion strains, locus YOR265W, strain rbl2, hits give low values 1.04 | S. cerevisiae deletion strains, locus YOR290C, strain snf2, hits give low values 1.07 | S. cerevisiae deletion strains, locus YPL051W, strain arl3, hits give low values 1 | S. cerevisiae deletion strains, locus YPL078C, strain atp4, hits give low values 1.04 | S. cerevisiae deletion strains, locus YPL106C, strain sse1, hits give low values 0.909 | S. cerevisiae deletion strains, locus YPL240C, strain hsp82, hits give low values 1.03 | S. cerevisiae deletion strains, locus YPL241C, strain CIN2, hits give low values 0.987
